Assay outcomes from PubChem.
D1 antag: Antagonist of Human D 1 Dopamine Receptor: qHTS; activity change, negative = inhibition, % at 10 µM; AID 504652, 2011; hit rate 3.2% among 360,000; HEK293 TREx D1 cells, calcium flux, dopamine EC80; active compounds read low; in the data active = activity change below about -30%; note: % is set by controls: 0 for no effect and ±100 for the full control effect
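Compound effects on dopamine-evoked calcium signalling were measured in tetracycline-induced HEK293 Trex D1 cells. Dopamine at EC80 followed a 180 s compound pre-read, and fluorescence was tracked kinetically for 180 s more.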
D1 ag: Allosteric Agonists of the Human D1 Dopamine Receptor: qHTS; AID 504660, 2011; D(1A) dopamine receptor (Homo sapiens), P21728; hit rate 1% among 360,000; activation, % at 2 µM; HEK293 T-REx D1 cells, calcium flux, agonist mode; in the data active = activation above about 30%; note: 0% is about no effect
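Tetracycline-induced HEK293 TREx D1 cells, force-coupled to calcium signalling, were dye-loaded with a no-wash calcium kit. Compound was pin-added after a 10 s baseline. Fluorescence was read kinetically at 1 cycle/s for 180 s, with calcium rises flagged as agonism.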
DRD3 antagonist: qHTS of D3 Dopamine Receptor Antagonist: qHTS; D3R cells, DiscoveRx beta-arrestin luminescence, antagonist mode; active compounds read low; max response, negative = inhibition, %; hit rate 2.5% among 360,000; AID 652054, 2013; in the data active = max response below about -50%; inconclusive = no clear call, values can overlap the other calls; note: % is set by controls: 0 for no effect and ±100 for the full control effect
Target sequence (P35462 whole entry, looked up): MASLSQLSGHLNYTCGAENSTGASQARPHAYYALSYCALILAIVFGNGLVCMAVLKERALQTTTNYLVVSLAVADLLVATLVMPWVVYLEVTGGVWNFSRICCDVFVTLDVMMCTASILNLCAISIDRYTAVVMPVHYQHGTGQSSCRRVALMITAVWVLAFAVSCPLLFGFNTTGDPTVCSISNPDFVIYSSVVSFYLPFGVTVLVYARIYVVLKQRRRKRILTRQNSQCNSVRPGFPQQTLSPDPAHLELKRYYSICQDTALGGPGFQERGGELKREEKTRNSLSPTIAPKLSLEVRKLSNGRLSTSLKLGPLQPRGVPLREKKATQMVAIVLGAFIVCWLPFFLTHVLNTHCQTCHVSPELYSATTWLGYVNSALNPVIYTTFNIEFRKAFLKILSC
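Cells plated overnight at 1500 cells/well, then exposed to library compounds with dopamine controls for 90 minutes at 37 degrees C. DiscoveRx reagent added for 30–60 minutes at room temperature; luminescence read, quantitative HTS format.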
D1 PAM: Potentiators of Human D1 Dopamine Receptor: qHTS; D(1A) dopamine receptor (Homo sapiens), P21728; HEK293 TREx D1 cells, calcium flux, dopamine EC20 potentiation; potentiation, % at 10 µM; hit rate 0.036% among 360,000; in the data active = potentiation above about 30%; note: 0% is about no effect
D3 ag: qHTS of D3 Dopamine Receptor Agonist: qHTS; D(3) dopamine receptor (Homo sapiens), P35462; hit rate 0.58% among 410,000; max activation, %; D3R DiscoveRx beta-arrestin cells, luminescence, 90 min; in the data active = max activation above about 30%; note: 0% is about no effect
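Agonist mode: compounds and dopamine controls were applied to plated cells for 90 min at 37 degrees C after an overnight attachment at 1500 cells/well. Luminescent read-out followed 30 - 60 minutes at room temperature with DiscoveRx detection reagent.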
Active calls of the source: *; ? = inconclusive; . = not tested or not shown; ! = not active in a repeat. An excerpt weighted towards active compounds, which were near 6% of everything screened.

SMILES	D1 antag	D1 ag	DRD3 antagonist	D1 PAM	D3 ag
COc1cc(NC(=O)c2cccc3c2C(=O)N(C2CCCCC2)C3)cc(OC)c1OC	-78*!	-1	66	1	5
O=[N+]([O-])c1cccc(NC(=S)NCCc2ccccc2)c1	-2	43*	-71*	-5	-25
CCCOc1cccc(C(=O)N(Cc2cc(OC)c(OC)c(OC)c2)C2CCS(=O)(=O)C2)c1 (configuration not stated)	7	0	.	-1	1
Cc1sc2c(c1C)c(=O)n(-c1ccc(Cl)cc1)c(=O)n2CC(=O)c1ccccc1	0	-1	.	0	4
Cn1cc(-c2ccccc2C(N)=O)c(=O)c2cc(Cl)ccc21	-5	2	12	0	3
O=c1c2cnn(-c3ccccc3)c2ncn1Cc1ccccn1	-41*	3	-26	8	0
O=C(CCS(=O)(=O)Cc1ccc(Cl)cc1)NCCCN1CCN(c2ccccc2F)CC1	-59*	51*	-70*	-22	2
C[C@]12CC[C@H]3[C@@H](CCC4=CC(=O)CC[C@@]43C)[C@@H]1CC[C@@H]2C(=O)CO	-15	2	-88*	0	-91
O=C(O)c1cc(-c2ccccc2)n[nH]1	6	1	.	0	.
COCCn1c(-c2ccc(Br)cc2)nc2oc3cc(OC)ccc3c(=O)c2c1=O	-45*	0	7	0	5
O=C(Nc1ccc(Br)cc1)C1CCN(c2ncccn2)CC1	-8	2	.	1	1
CCN(CC)c1ccc(/C=C2\SC(=O)N(C(C)C)C2=O)o1	-17	51*	?	-5	-15
CCOC(=O)c1c(-c2ccc(C)cc2)csc1NC(=O)c1cccc(N2C(=O)CCC2=O)c1	14	1	7	-2	5
Cc1ccc(C)c(NC(=O)c2nc(S(=O)(=O)Cc3ccc(F)cc3)ncc2Cl)c1	-37*	0	.	-2	-29
CCOc1ccccc1NC(=O)C1CCN(S(=O)(=O)c2cc(Br)cc3c2N(C(C)=O)CC3)CC1	-9	0	.	2	7
O=S(=O)(c1ccc(-c2csc(=Nc3ccc(F)cc3)n2CCCCCCO)cc1)N1CCCC1	9	1	.	-2	12
O=c1cc(CN2CCN(C/C=C/c3ccccc3)CC2)c2cc(O)ccc2o1	-33*	11	-62*	3	-11
CC(=O)N1CCCc2cc(S(=O)(=O)N3CCCC(C(=O)Nc4cccc(Cl)c4C)C3)ccc21 (configuration not stated)	-44*	2	.	-5	-6
CC(C)(C)c1ccc(C(=O)Nc2nc3nc(-c4ccccc4)cc(=O)n3[nH]2)cc1	0	4	.	-4	2
CC(CCc1ccccc1)NCc1ccncc1 (configuration not stated)	-6	1	13	-2	78*
COCCCNC(=O)c1cn(CC(C)C)c(=O)c2c1c1ccccc1n2C	-8	-3	-6	-1	-12
CCNC(=S)N(CCc1c(C)[nH]c2ccc(F)cc12)Cc1cccnc1	-3	11	-7	-6	-7
O=C(Cn1c(SCC(=O)Nc2ccc(F)cc2)nc2ccccc21)NCc1ccc(F)cc1	1	4	.	0	2
COc1ccc(OC)c(-c2csc(NC(=O)COC(=O)C3(C)CC3(Cl)Cl)n2)c1 (configuration not stated)	-48*	2	4	-6	-2
CCOc1ccc(NC(=O)c2nnn(-c3ccc(F)c(Cl)c3)c2C)cc1	-3	1	.	0	7
SMILES	D1 antag	D1 ag	DRD3 antagonist	D1 PAM	D3 ag
COCCCN1C(=O)c2oc3ccccc3c(=O)c2C12C(=O)N(C)c1ccccc12 (configuration not stated)	-7	2	.	-1	-9
CC(C)(C)C(=O)OCc1cc(=O)n2nc(C3CCCCC3)sc2n1	-33*	2	.	-1	9
COc1ccc(NC(=O)C2CCCN(S(=O)(=O)c3ccc(F)cc3)C2)cc1 (configuration not stated)	0	0	.	-2	-12
CCOC(=O)c1c(C)[nH]c(CCC(=O)Nc2ccc(N(CC)CC)cc2C)c1C	-4	5	.	-5	-6
COc1ccccc1-c1cc(C(=O)N/N=C/c2ccoc2)c2ccccc2n1	-3	8	-51*	0	-8
O=C1CN(C(=S)Nc2ccccc2Cl)CCN1	6	0	5	-8	45*
O=C(CCS(=O)(=O)c1cccc2nonc12)N1CC(=O)N(CCc2ccccc2)C(=O)C1	-91*	11	17	-2	5
CCCCS/C(N)=N/N=C/c1cc(C)ccc1O	-6	3	-55*	-3	-11
CCN(CC)CCN(C(=O)c1ccc(C(=O)OC)cc1)c1nc2ccc(Cl)cc2s1	-10	14	.	-5	-21
CN(C)CCCNC(=S)Nc1ccc(-c2ccccc2)cc1	-7	34*	-7	-3	-16
CN(C)c1nc(C=C(C#N)C#N)c(Cl)n1-c1ccc(F)cc1	-9	0	-64*	-1	-19
COc1ccc(Cl)cc1NC(=O)CSc1nc(=O)[nH]c2c1CCC2	-3	6	.	11	-1
O=C(c1ccccc1)c1ccc2c(c1)OCCCO2	-40*	1	-1	-3	17
COc1ccc(NC(=O)c2coc3ccccc23)cc1OC	0	0	-67*	-2	-13
Cc1ccc(CNC(=O)c2cc(=O)c3cc(C)cc(C)c3o2)cc1	7	1	.	-1	-10
CN(Cc1ccccc1)S(=O)(=O)c1ccc(OCC(=O)N2CCC(C(N)=O)CC2)cc1	-2	5	22	1	5
CCN(C(=O)Cn1c(=O)n(Cc2ccccc2)c(=O)c2c1c1cc(OC)ccc1n2C)c1ccccc1	-3	1	.	-3	9
CC(C)N1CCc2c(sc(NC(=O)c3ccc(S(=O)(=O)N(C)C4CCCCC4)cc3)c2C(N)=O)C1	-15	66*	.	-1	-17
COc1cc2c(c(OC)c1OC)-c1c(cc(OC)c(OC)c1OC)C[C@](C)(O)[C@@H](C)C2	-26	2	-4	8	4
O=C(/C(N=Nc1cccc([N+](=O)[O-])c1)=C(/O)c1ccc(Br)cc1)C(F)(F)F	-30*	13	.	-14	.
C/C=C/C=C/C(=O)N1CC2(CC(c3cccc(NC(=O)/C=C/C)c3)=NO2)C[C@@H]1C(N)=O (some centres not stated)	-2	1	-13	2	-12
CCCNC(=O)c1onc(CSc2ccccn2)c1C(=O)NCCC	-38*	2	-6	1	12
Cc1cc(O)ccc1-c1cc(C(=O)NCc2ccc(F)cc2)[nH]n1	.	.	?	.	-17
O=C(CN1C(=O)c2ccccc2C1=O)OCCOCCN=C1NS(=O)(=O)c2ccccc21	-7	1	?	-1	2
Cc1ccc2c(c1)C1CN(C)CCC1N2Sc1ccccc1[N+](=O)[O-] (configuration not stated)	-95*	20	?	-8	-11
CC(=O)Nc1ccc(NC(=O)c2cc([N+](=O)[O-])cc([N+](=O)[O-])c2)cc1	-4	2	9	-7	0
